# Laboratory results taken from article PMC8384837, “Expanding the binding specificity for RNA recognition by a PUF domain”.
# Substitutions are numbered along the chain they refer to.
# Experiments:
# Test in all cases: yeast three-hybrid, YBZ-1, SC-Leu-His + 0.5 mM 3-AT, 4 days
# Conditions in all cases: tags: N-Gal4 AD-HA kept; label: inside an RPR1-promoter hybrid RNA with tandem MS2 sites; ssRNA
# PUM1 PUF domain R3-RTM = PUM1 PUF domain R3-RTM (Homo sapiens, UniProt Q14671 828-1176, C935R;R936T;Q939M)
# Outline: (§1)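 Repeat regions from input (SC-Leu) and selection (SC-Leu-His + 0.5 mM 3-AT) plates were PCR-amplified and Illumina-sequenced after four days of growth. The cells were strain YBZ-1 with a LexA–MS2 coat fusion and a HIS3 reporter, co-expressing Pumilio-1 PUF domain libraries and matching RNA elements from a centromeric plasmid. The interaction score is the log change in variant frequency from input to selection, taken in log2 with a pseudocount of 1 for absent variants.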
# PUM1 PUF domain R3-EWA = PUM1 PUF domain R3-EWA (Homo sapiens, UniProt Q14671 828-1176, C935E;R936W;Q939A)
# Outline: as §1
# PUM1 PUF domain R3-KFN = PUM1 PUF domain R3-KFN (Homo sapiens, UniProt Q14671 828-1176, C935K;R936F;Q939N)
# Outline: as §1
# PUM1 PUF domain R3-IFK = PUM1 PUF domain R3-IFK (Homo sapiens, UniProt Q14671 828-1176, C935I;R936F;Q939K)
# Outline: as §1
# PUM1 PUF domain R4-SPG = PUM1 PUF domain R4-SPG (Homo sapiens, UniProt Q14671 828-1176, N971S;H972P;Q975G)
# Outline: as §1
# PUM1 PUF domain R6-FRV = molecular target: T1, PUM1 PUF domain R6-FRV (Homo sapiens, UniProt Q14671 828-1176, N1043F;Y1044R;Q1047V)
# T1 sequence: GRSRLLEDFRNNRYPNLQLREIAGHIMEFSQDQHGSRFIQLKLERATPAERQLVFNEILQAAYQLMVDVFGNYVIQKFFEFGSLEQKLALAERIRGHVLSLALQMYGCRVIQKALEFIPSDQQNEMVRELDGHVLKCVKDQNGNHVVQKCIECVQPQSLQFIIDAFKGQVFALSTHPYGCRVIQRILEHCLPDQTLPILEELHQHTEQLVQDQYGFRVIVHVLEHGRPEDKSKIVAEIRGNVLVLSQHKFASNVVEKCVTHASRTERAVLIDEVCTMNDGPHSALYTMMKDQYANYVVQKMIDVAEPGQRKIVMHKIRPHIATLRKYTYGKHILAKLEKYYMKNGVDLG
# Outline: as §1
# PUM1 PUF domain R5-GQC = PUM1 PUF domain R5-GQC (Homo sapiens, UniProt Q14671 828-1176, C1007G;R1008Q;Q1011C)
# Outline: as §1
# PUM1 PUF domain R4-RMI = PUM1 PUF domain R4-RMI (Homo sapiens, UniProt Q14671 828-1176, N971R;H972M;Q975I)
# Outline: as §1
# PUM1 PUF domain R5-DRN = PUM1 PUF domain R5-DRN (Homo sapiens, UniProt Q14671 828-1176, C1007D;Q1011N)
# Outline: as §1
# PUM1 PUF domain R4-DFM = PUM1 PUF domain R4-DFM (Homo sapiens, UniProt Q14671 828-1176, N971D;H972F;Q975M)
# Outline: as §1
# PUM1 PUF domain R2-EWG = PUM1 PUF domain R2-EWG (Homo sapiens, UniProt Q14671 828-1176, N899E;Y900W;Q903G)
# Outline: as §1
# PUM1 PUF domain R6-TWD = molecular target: T2, PUM1 PUF domain R6-TWD (Homo sapiens, UniProt Q14671 828-1176, N1043T;Y1044W;Q1047D)
# T2 sequence: T1 sequence with F216T, R217W, V220D
# Outline: as §1
# PUM1 PUF domain R1-GFE = PUM1 PUF domain R1-GFE (Homo sapiens, UniProt Q14671 828-1176, S863G;R864F;Q867E)
# Outline: as §1
# PUM1 PUF domain R1-RKK = PUM1 PUF domain R1-RKK (Homo sapiens, UniProt Q14671 828-1176, S863R;R864K;Q867K)
# Outline: as §1
# PUM1 PUF domain R1-KGT = PUM1 PUF domain R1-KGT (Homo sapiens, UniProt Q14671 828-1176, S863K;R864G;Q867T)
# Outline: as §1
# PUM1 PUF domain R8-KWF = PUM1 PUF domain R8-KWF (Homo sapiens, UniProt Q14671 828-1176, N1122K;Y1123W;Q1126F)
# Outline: as §1
# PUM1 PUF domain R8-PYF = PUM1 PUF domain R8-PYF (Homo sapiens, UniProt Q14671 828-1176, N1122P;Q1126F)
# Outline: as §1
# PUM1 PUF domain R5-VNR = PUM1 PUF domain R5-VNR (Homo sapiens, UniProt Q14671 828-1176, C1007V;R1008N;Q1011R)
# Outline: as §1
# PUM1 PUF domain R5-RLM = PUM1 PUF domain R5-RLM (Homo sapiens, UniProt Q14671 828-1176, C1007R;R1008L;Q1011M)
# Outline: as §1
# PUM1 PUF domain R5-PHS = PUM1 PUF domain R5-PHS (Homo sapiens, UniProt Q14671 828-1176, C1007P;R1008H;Q1011S)
# Outline: as §1
# PUM1 PUF domain R3-EWA, sequence (Q14671 828-1176 C935E/R936W/Q939A): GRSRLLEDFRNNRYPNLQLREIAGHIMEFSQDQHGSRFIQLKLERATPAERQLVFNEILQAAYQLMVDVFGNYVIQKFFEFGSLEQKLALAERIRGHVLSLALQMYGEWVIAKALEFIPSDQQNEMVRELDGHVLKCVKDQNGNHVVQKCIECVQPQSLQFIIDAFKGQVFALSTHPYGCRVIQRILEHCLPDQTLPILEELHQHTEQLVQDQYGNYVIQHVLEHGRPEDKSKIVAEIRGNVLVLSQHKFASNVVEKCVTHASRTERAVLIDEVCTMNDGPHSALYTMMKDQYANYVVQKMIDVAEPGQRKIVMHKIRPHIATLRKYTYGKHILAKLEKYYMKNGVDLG
# PUM1 PUF domain R4-SPG, sequence (Q14671 828-1176 N971S/H972P/Q975G): as the sequence (Q14671 828-1176 C935E/R936W/Q939A) above, with E108C, W109R, A112Q, N144S, H145P, Q148G counted along it
sequence,measurement,setting,value
GGCUAGAACUAGUGGAUCCCCCGGCGCCCGGCGGCUCGAGCCCGGGUAAGUGUAAUUAGUCUGCAUGCCGCCGGGCGCCAUGCCUGCAGGUCGACUCUAGAAAACAUG,binding signal,PUM1 PUF domain R3-RTM,2.52 log2 enrichment (interaction score)
same,binding signal,PUM1 PUF domain R3-EWA,4.15 log2 enrichment (interaction score)
same,binding signal,PUM1 PUF domain R3-KFN,3.99 log2 enrichment (interaction score)
same,binding signal,PUM1 PUF domain R3-IFK,2.58 log2 enrichment (interaction score)
GGCUAGAACUAGUGGAUCCCCCGGCGCCCGGCGGCUCGAGCCCGGGUAAGUGUAAAUAGUCUGCAUGCCGCCGGGCGCCAUGCCUGCAGGUCGACUCUAGAAAACAUG,binding signal,PUM1 PUF domain R4-SPG,4.58 log2 enrichment (interaction score)
same,binding signal,PUM1 PUF domain R6-FRV,2.7 log2 enrichment (interaction score)
same,binding signal,PUM1 PUF domain R3-EWA,4.04 log2 enrichment (interaction score)
same,binding signal,PUM1 PUF domain R5-GQC,3.41 log2 enrichment (interaction score)
same,binding signal,PUM1 PUF domain R4-RMI,3.31 log2 enrichment (interaction score)
same,binding signal,PUM1 PUF domain R5-DRN,3.15 log2 enrichment (interaction score)
same,binding signal,PUM1 PUF domain R4-DFM,5.89 log2 enrichment (interaction score)
GGCUAGAACUAGUGGAUCCCCCGGCGCCCGGCGGCUCGAGCCCGGGUAAGUGUAAAGAGUCUGCAUGCCGCCGGGCGCCAUGCCUGCAGGUCGACUCUAGAAAACAUG,binding signal,PUM1 PUF domain R2-EWG,4.05 log2 enrichment (interaction score)
GGCUAGAACUAGUGGAUCCCCCGGCGCCCGGCGGCUCGAGCCCGGGUAAGUGAAAAUAGUCUGCAUGCCGCCGGGCGCCAUGCCUGCAGGUCGACUCUAGAAAACAUG,binding signal,PUM1 PUF domain R6-TWD,3.18 log2 enrichment (interaction score)
GGCUAGAACUAGUGGAUCCCCCGGCGCCCGGCGGCUCGAGCCCGGGUAAGUGUAAAUUGUCUGCAUGCCGCCGGGCGCCAUGCCUGCAGGUCGACUCUAGAAAACAUG,binding signal,PUM1 PUF domain R1-GFE,0.52 log2 enrichment (interaction score)
same,binding signal,PUM1 PUF domain R1-RKK,3.57 log2 enrichment (interaction score)
same,binding signal,PUM1 PUF domain R1-KGT,3.61 log2 enrichment (interaction score)
GGCUAGAACUAGUGGAUCCCCCGGCGCCCGGCGGCUCGAGCCCGGGUAAGCGUAAAUAGUCUGCAUGCCGCCGGGCGCCAUGCCUGCAGGUCGACUCUAGAAAACAUG,binding signal,PUM1 PUF domain R8-KWF,4.32 log2 enrichment (interaction score)
same,binding signal,PUM1 PUF domain R8-PYF,5.02 log2 enrichment (interaction score)
GGCUAGAACUAGUGGAUCCCCCGGCGCCCGGCGGCUCGAGCCCGGGUAAGUGUUAAUAGUCUGCAUGCCGCCGGGCGCCAUGCCUGCAGGUCGACUCUAGAAAACAUG,binding signal,PUM1 PUF domain R5-VNR,2.69 log2 enrichment (interaction score)
same,binding signal,PUM1 PUF domain R5-RLM,2.52 log2 enrichment (interaction score)
GGCUAGAACUAGUGGAUCCCCCGGCGCCCGGCGGCUCGAGCCCGGGUAAGUGUAUAUAGUCUGCAUGCCGCCGGGCGCCAUGCCUGCAGGUCGACUCUAGAAAACAUG,binding signal,PUM1 PUF domain R4-SPG,3.58 log2 enrichment (interaction score)
GGCUAGAACUAGUGGAUCCCCCGGCGCCCGGCGGCUCGAGCCCGGGUAAGUGUCAAUAGUCUGCAUGCCGCCGGGCGCCAUGCCUGCAGGUCGACUCUAGAAAACAUG,binding signal,PUM1 PUF domain R5-DRN,1.45 log2 enrichment (interaction score)
same,binding signal,PUM1 PUF domain R5-RLM,1.79 log2 enrichment (interaction score)
GGCUAGAACUAGUGGAUCCCCCGGCGCCCGGCGGCUCGAGCCCGGGUAAGUGUAAGUAGUCUGCAUGCCGCCGGGCGCCAUGCCUGCAGGUCGACUCUAGAAAACAUG,binding signal,PUM1 PUF domain R3-EWA,4.37 log2 enrichment (interaction score)
GGCUAGAACUAGUGGAUCCCCCGGCGCCCGGCGGCUCGAGCCCGGGUAAGUGUAAAUGGUCUGCAUGCCGCCGGGCGCCAUGCCUGCAGGUCGACUCUAGAAAACAUG,binding signal,PUM1 PUF domain R1-GFE,4.79 log2 enrichment (interaction score)
GGCUAGAACUAGUGGAUCCCCCGGCGCCCGGCGGCUCGAGCCCGGGUAAGUGUACAUAGUCUGCAUGCCGCCGGGCGCCAUGCCUGCAGGUCGACUCUAGAAAACAUG,binding signal,PUM1 PUF domain R4-SPG,2.11 log2 enrichment (interaction score)
same,binding signal,PUM1 PUF domain R4-DFM,5.35 log2 enrichment (interaction score)
GGCUAGAACUAGUGGAUCCCCCGGCGCCCGGCGGCUCGAGCCCGGGUAAGUGUAAAAAGUCUGCAUGCCGCCGGGCGCCAUGCCUGCAGGUCGACUCUAGAAAACAUG,binding signal,PUM1 PUF domain R2-EWG,8.11 log2 enrichment (interaction score)
GGCUAGAACUAGUGGAUCCCCCGGCGCCCGGCGGCUCGAGCCCGGGUAAGUGUAAAUCGUCUGCAUGCCGCCGGGCGCCAUGCCUGCAGGUCGACUCUAGAAAACAUG,binding signal,PUM1 PUF domain R1-KGT,4.83 log2 enrichment (interaction score)
GGCUAGAACUAGUGGAUCCCCCGGCGCCCGGCGGCUCGAGCCCGGGUAAGUGUGAAUAGUCUGCAUGCCGCCGGGCGCCAUGCCUGCAGGUCGACUCUAGAAAACAUG,binding signal,PUM1 PUF domain R5-PHS,2.78 log2 enrichment (interaction score)
